BH1578 lux ind = induces V. cholerae light production without autoinducers | AID 588436 | V. cholerae BH1578 lux reporter, luminescence, 6 h | activation, % at 18.7 µM | 0.16% of 350,000 active; in the data active = activation mostly above about 9.7%, no sharp cut-off
MazF activator = increases E. coli MazEF RNase cleavage of RNA | activation, % at 20 µM | FAM/BHQ RNA-DNA oligo cleavage fluorescence, 5 h | P0AE70 | 0.32% of 350,000 active; in the data active = activation above about 50%
Target sequence (P0AE70 whole entry, looked up): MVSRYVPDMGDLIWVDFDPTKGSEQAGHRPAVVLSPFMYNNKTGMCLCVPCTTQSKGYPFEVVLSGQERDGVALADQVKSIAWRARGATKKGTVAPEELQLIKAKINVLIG
Y pestis TopoI = blocks Yersinia pestis topoisomerase I activity; Y. pestis Topo-I cleavage product accumulation, plate reader; activity, % at 10 µM; 0.064% of 360,000 active; AID 504884; in the data active = activity above about 50%, passing the limit was not always enough
PrPC TRFRET = cell surface PrPC inhibition, primary TR-FRET screen. P04156. TR-FRET read-out. inhibition, % at 13.8 µM. 0.43% of 370,000 active; in the data active = inhibition above about 24%; note: 0% = median of the test wells and 100% = reference compound wells
DUSP3 inh = blocks human VHR1 dual specificity phosphatase | P51452 | recombinant VHR phosphatase, pNPP absorbance | inhibition, % at 13.3 µM | 0.52% of 290,000 active; in the data active = inhibition above about 50%
Target sequence (P51452 whole entry, looked up): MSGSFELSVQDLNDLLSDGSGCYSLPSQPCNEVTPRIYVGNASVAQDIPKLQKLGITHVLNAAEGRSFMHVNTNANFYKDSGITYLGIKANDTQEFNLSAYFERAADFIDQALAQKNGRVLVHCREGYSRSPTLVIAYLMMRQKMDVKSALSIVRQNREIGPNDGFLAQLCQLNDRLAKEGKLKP
CCHF vOTU inh-1 = CCHFV vOTU protease inhibition. 0.55% of 370,000 active. inhibition, % at 11.5 µM. AID 651958. Pep-AMC fluorescence; note: 0% = vehicle wells with enzyme and 100% = no enzyme wells
CCHF vOTU inh-2 = CCHFV vOTU protease inhibition, confirmation | AID 686976 | shares compounds with CCHF vOTU inh-1 | inhibition, % at 11.5 µM | Recombinant CCHFV vOTU, Pep-AMC fluorescence | 17% of 1,900 active
* hit, by the source's call; i = inactive; x = no result given. Compounds with a hit are over-represented: about 1.8% of the library has one in this group of screens. Cut-off read from the data, not from the text of the source, unless noted: active = inhibition above about 30%; inactive = the rest.

SMILES	BH1578 lux ind	MazF activator	Y pestis TopoI	PrPC TRFRET	DUSP3 inh	CCHF vOTU inh-1	CCHF vOTU inh-2
CC(=O)c1ccc(NC(=O)CN(c2c(C)cccc2C)S(C)(=O)=O)cc1	-0.9	6.5	-18.4	3.8	21.9	-7.7	x
O=C1Cc2ccccc2C(=O)N1	x	x	x	-6.0	x	115.8*	93.8*
O=C1Cc2c([nH]c3ccc([N+](=O)[O-])cc23)-c2ccccc2N1	i	-17.1	1.7	4.8	x	-3.2	x
O=C(O)Cn1c2c(c3ccccc31)CCCC2	i	-18.0	-6.3	7.3	8.4	29.5*	-17.3
COc1cc(C(=O)NC2CCCCN(C(C)C)C2=O)cc(OC)c1OC (centres undefined)	x	x	x	2.0	x	-1.8	x
O=[N+]([O-])c1cc(Br)c2c(c1)CCN2	-0.7	1.6	-4.5	-5.6	x	30.4*	0.7
C/C(=N\NC(N)=O)c1ccccc1	i	4.3	-10.8	6.7	9.6	-4.3	x
COc1cccc(NC(=O)CSc2nnc(Cc3ccc(C)cc3)c(=O)n2N)c1	-0.3	1.4	23.5	3.0	x	-2.2	x
O=C(c1ccc2nc(-c3ccco3)c(-c3ccco3)nc2c1)N1CCN(c2ccccc2)CC1	-2.2	-7.6	14.7	-23.5	-4.9	47.9*	-8.1
CC(=O)Nc1ccc(NC(=O)c2ccc(S(=O)(=O)N3CCCCCC3)cc2)cc1	-0.6	-6.8	7.6	-7.7	x	42.5*	0.0
CCc1cc2cc(C)cc(C)c2nc1SCC(=O)N1CCN(C(=O)c2ccco2)CC1	0.0	-6.1	-2.7	0.2	-18.1	2.3	x
CCOc1ccc(NC(N)=O)cc1	-0.5	-4.0	8.5	2.5	29.2	-17.6	x
COc1cc(OC)cc(-c2nc3ccccc3c(=O)n2OC(=O)c2ccc(C)c(C)c2)c1	-1.6	16.1	25.4	-0.8	4.0	-6.5	x
COc1ccc(-c2cc(=O)c3cccc(CC(=O)O)c3o2)cc1	x	x	x	2.0	x	-396.8	x
C[C@H](O)Cc1cn(-c2cc3cc(C#Cc4ccsc4)ccc3oc2=O)nn1	-0.3	1.9	-2.1	-1.1	x	-6.9	x
COc1ccc(OC)c(NC(=O)COC(=O)[C@H](Cc2ccccc2)NC(=O)c2ccco2)c1	2.1	0.7	19.5	2.5	x	-2.4	x
CC(C)CC(COCc1ccc(F)cc1)N1CCN(C(=O)c2cccc(C(F)(F)F)c2)CCC1=O (centres undefined)	-0.4	-0.7	12.7	11.4	4.7	26.1	x
O=C1C(=NO)CCc2ccccc21	-0.9	0.2	-2.8	-11.4	x	68.5*	82.2*
O=C(O)CCCNc1cc(N2CCN(C(=O)c3ccco3)CC2)c2noc3c2c1C(=O)c1ccccc1-3	-0.1	-119.9	24.6	-76.1	36.0	32.0*	81.0*
CC(=O)Nc1cccc(NC(=O)CSc2nc(=O)n(CCCN3CCOCC3)c3c2CCC3)c1	-0.3	3.4	-2.6	0.8	x	-2.2	x
O=C1CCN(S(=O)(=O)c2cc(C(F)(F)F)ccc2Cl)CC1	-0.2	-4.6	0.5	7.4	x	12.8	x
O=C(CSc1nnc(-c2cnccn2)n1-c1ccccc1)c1ccc(F)cc1	x	x	x	5.5	x	-2.2	x
CCOc1ccc(N=Nc2c(=O)[nH]n3c(=O)cc(C)[nH]c23)cc1	0.4	1.6	-3.2	-49.3	32.7	35.6*	10.4
CC(=O)NS(=O)(=O)c1ccc(Nc2ccc([N+](=O)[O-])c3nonc23)cc1	i	-1.3	1.7	-51.1	3.7	29.5*	12.6
CC1=NNC(=O)C1CCC(=O)N/N=C(/C)c1ccc([N+](=O)[O-])cc1 (centres undefined)	-0.3	4.7	-0.5	-9.4	-3.6	29.9*	-17.4
SMILES	BH1578 lux ind	MazF activator	Y pestis TopoI	PrPC TRFRET	DUSP3 inh	CCHF vOTU inh-1	CCHF vOTU inh-2
O=C(ONC1=NCCCCC1)c1ccc([N+](=O)[O-])cc1	-0.2	2.1	1.0	-9.5	24.2	-1.2	x
Fc1ccc(NC(=S)Nc2cccc3cnccc23)cc1	-0.6	5.4	-11.5	-10.9	21.7	50.1*	64.8*
O=C1Nc2cc(C(=O)NCC3CCCO3)ccc2S/C1=C/c1ccccc1F (centres undefined)	-0.2	12.8	-3.0	1.8	54.2*	30.7*	-22.8
COc1ccc(-c2ccc(SCC(=O)NC3CCCC3)nn2)cc1OC	-12.5	-17.5	-5.9	0.0	3.6	4.4	x
C[C@H]1CNCCN1c1ccc(N2CC[C@@H](O)C2)c(C#N)c1	x	x	x	-1.7	x	34.3*	-19.8
CCCCC[C@@H](C)N1C[C@H](COCc2ccccc2)Oc2cc(N3CCC[C@@H]3CO)ccc2S1(=O)=O	x	x	x	15.4	x	32.6*	16.9
CC(C)NC(=O)Nc1ccc2c(c1)C(=O)N([C@H](C)CO)C[C@H](C)[C@@H](CN(C)C(=O)NC(C)C)O2	i	6.3	7.6	6.0	x	9.8	x
CSC1=N/C(=C\c2ccc(C)o2)C(=O)S1	0.4	-5.5	4.0	3.2	3.1	29.7*	-7.8
Cn1c(-c2ccc3nc(N)sc3c2)nc2cc(N)ccc21	0.1	5.6	7.3	11.6	26.4	34.2*	-37.8
CCc1nnc(N/N=C/c2cccs2)n1N	-0.4	9.3	1.0	-7.0	15.3	89.2*	-2.9
COc1cc2c(cc1OC)-c1c(OC)c(OC)cc3c1C(C2)N(C)CC3 (centres undefined)	-0.9	-6.0	-18.5	-51.5	25.8	38.4*	50.7*
CCOc1ccc(-n2c(SCC(=O)Nc3cccc4ccccc34)nnc2-c2ccco2)cc1	x	x	x	-5.9	x	2.7	x
Cc1ccc(Cn2ccc(=O)c(OCc3c(Cl)cccc3Cl)c2C)cc1	-0.1	-11.8	29.1	16.6	11.6	30.3*	7.4
O=C1C=CC(=O)c2c(O)c(CO)c(CO)c(O)c21	i	-359.7	-41.8	-18.2	x	77.7*	69.3*
CCCc1ccc(C(=O)NNC(=O)c2ccc(Cl)cc2)cc1	-0.6	2.6	12.9	4.0	4.6	-2.5	x
COc1ccc(C(CNC(=O)C(=O)NC2CCCC2)N2CCN(C)CC2)cc1 (centres undefined)	-5.3	-1.6	7.6	-0.8	x	-1.9	x
CCCn1c(O)c(N=NC(=O)CNC(=O)Cc2ccc(OC)cc2)c2ccccc21	439.4*	6.8	16.7	-35.1	1.3	31.7*	-3.9
COc1cccc(C2=CC(c3ccccc3)n3nnnc3N2)c1 (centres undefined)	-0.9	16.9	13.4	7.5	1.8	-9.0	x

Compound activity: PubChem BioAssay, several laboratories
